# Screening results from PubChem BioAssay.
# This excerpt belongs to a sample that is enriched for hits.
# HTT ATP protect: Huntington cell model cytoprotection by ATP luminescence | PC12 HTT-Q103 induced, cytoprotection, ATP luminescence, 40 h | Potency, µM (series often up to 56.4 µM), most hits filed as activators | actives 0.14% (n = 230,000); also: nearly all actives have a fitted effect of over 45% in size
#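 Rat PC12, Q103 Htt exon1-GFP fusion, ecdysone promoter; tebufenozide inducer 100 nM final; compound titration; qHTS, 1500 cells/well; ATPlite luminescent read.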
# Epigenetic derep: derepresses silenced GFP reporter in murine cells. murine LDR cells, GFP reporter derepression, 30 h. AID 1865. actives 0.2% (n = 280,000). Potency, µM (highest dose often 53.9 µM), actives largely listed as activators; also: nearly all actives have a fitted effect of over 60% in size
#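 Murine LDR cells bearing a silenced CMV-driven GFP reporter were exposed to compound for 30 h at 37 C. After PBS washes, GFP-positive cells (20-120 um objects) counted by laser-scanning microplate cytometry.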
# HTT aggregate: reduces HttQ103-GFP aggregates in PC12 cells | PC12 HttQ103-GFP aggregates, Acumen cytometry, 40 h | Potency, µM (series often up to 46.1 µM), most hits filed as inhibitors | actives 1.1% (n = 220,000); also: nearly all actives have a fitted effect of over 60% in size
#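 Aggregates are detected as GFP objects 1–25 µm with signal 6 STDEV over background in lysates of induced PC12 cells. These carry Huntingtin exon 1 with 103 glutamines fused to GFP under an ecdysone promoter; compounds titrated.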
# PINK1 expr mod: PINK1 expression modulation. PINK1 immunofluorescence, high-content cytometry, 24 h. actives 0.2% (n = 410,000). Potency, µM (series often up to 76.6 µM), most hits filed as activators. AID 624263; active = well fitted activation curve with a large enough effect; inconclusive = small, poorly fitted or top-dose-only effect; cell line not stated here; also: nearly all actives have a fitted effect of over 65% in size
#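 Stable cell line treated 24 h with compounds at 5 concentrations (CCCP controls), then fixed and immunostained for PINK1 plus nuclear and cell stains; PINK1 immunofluorescence quantified by laser-scanning microplate cytometry.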
# A number is an active result; . = inactive; ? = inconclusive; / = no result shown; ! = not active in a repeat; [ ] = another dose, or the depositor's remark. Unless noted, calls follow the shape of the dose curve; as a rule, active = well fitted curve in the direction sought with a large enough effect; inconclusive = small, poorly fitted or top-dose-only effect, or another doubt; inactive = no such curve, though single readings can be large; an effect the other way counts as inactive or inconclusive.
SMILES,HTT ATP protect,Epigenetic derep,HTT aggregate,PINK1 expr mod
Cc1sc(-c2cc3c([nH]c2=O)CC(c2ccccc2)CC3=O)nc1-c1ccc(Cl)cc1 (centres undefined),/,18µM,/,.
COc1ccc(-c2cc(C(=O)N(C)CC(=O)Nc3ccccc3Br)c3ccccc3n2)cc1OC,/,/,/,.
Cc1ccc(OCC(=O)N2CCN(C(=O)c3ccncc3)CC2)cc1,/,.,0.028µM,.
COc1ccc(C(=O)/C(=C\c2ccco2)N2C=CC=CC2=C(C#N)C#N)cc1,?,.,6.3µM,.
COc1ccccc1C(O)(c1ccccc1)C(CN1CCOCC1)c1ccccc1 (centres undefined),.,.,?,.
O=C(CSc1nc2ccccc2s1)Nc1nccs1,.,.,20µM,/
CCCCSc1nnc(-c2ccc(C)cc2)c2ccccc12,/,.,11.2µM,?
O=C(Nc1ccccc1Cl)c1ccc(C(=O)Nc2ccccc2Cl)cc1,/,/,/,.
CCC(=O)N1CCN(c2nc3ccccc3s2)CC1,.,.,.,.
O=C1c2cccc3c(N4CCCCC4)ccc(c23)C(=O)N1c1cccc(O)c1,.,11.2µM,?,.
CC[C@]1(O)CC2CN(CCc3c([nH]c4ccccc34)[C@@](C(=O)OC)(c3cc4c(cc3OC)N(C)[C@H]3[C@@](O)(C(=O)OC)[C@H](OC(C)=O)[C@]5(CC)C=CCN6CC[C@]43[C@@H]65)C2)C1 (some centres undefined),.,/,.,.
Cc1onc(-c2ccccc2)c1C(=O)Nc1ncc([N+](=O)[O-])s1,/,/,/,12.6µM
CN1CC=C2C(C#N)=C(N)C(C#N)(C#N)C(c3ccsc3)C2C1 (centres undefined),.,.,.,10µM
O=C(COC(=O)C1CC1)c1c[nH]c2ccccc12,/,.,0.032µM,.
FC(F)(F)Oc1ccc(NC(=S)Nc2ccc(OC(F)(F)F)cc2)cc1,.[10 µM],.,.[9.22 µM],16µM
COc1cc2nc(/C=C/c3ccc(N(C)C)cc3)sc2cc1SC,.[10 µM],11µM,?,.
COC(=O)/C=C1\S/C(=N/NC(=O)c2ccc(OC)cc2)NC1=O,.,.,.,.
Oc1ccc(C=Nc2ccc(N3CCOCC3)cc2)c(O)c1,.,.,.,.
CCN(CC)c1ccc2cc(-c3nc(-c4ccc(OC)cc4)cs3)c(=O)oc2c1,.[10 µM],?,2.8µM,?
COc1ccc(C(=O)/C(C#N)=N/Nc2cccc([N+](=O)[O-])c2)cc1,.[10 µM],.[10.1 µM],?,14.1µM
CN(NC1OC(=O)c2ccccc21)c1ncc(C(F)(F)F)cc1Cl (centres undefined),.[10 µM],.,.[9.22 µM],.
N#CC(C(=O)c1ccccc1Cl)=C1SCCCS1,.[10 µM],.,.[9.22 µM],.
CN(Cc1cnn(C)c1)Cc1nc(-c2ccc(Cl)cc2)no1,.[10 µM],.,.[9.22 µM],.
COc1ccc(S(=O)(=O)Nc2ccccc2C(=O)NCc2ccco2)cc1,.[10 µM],.,.,.
COc1cc(NCCCCCCCN)c2ncccc2c1,.[10 µM],.,1.8µM,.
SMILES,HTT ATP protect,Epigenetic derep,HTT aggregate,PINK1 expr mod
O=C(c1ccc(Br)o1)N1CCN(C23CC4CC(CC(C4)C2)C3)CC1,/,/,/,.
COc1cnn(-c2ccccc2)c(=O)c1N(C)C,.,.,.,13µM
CC(=O)Nc1ccc(NC2=C/C(=N/S(=O)(=O)c3cccs3)c3ccccc3C2=O)cc1,/,.,5.6µM,.
Cc1ccccc1C(=O)Nc1cccc(C(=O)N/N=C/c2cc(Cl)cc([N+](=O)[O-])c2O)c1,.,.,2.82µM,.
O=C1OCC/C1=C\c1ccccc1,/,.,.,.
CCc1ccc(NC(=O)c2cnn3ccccc23)cc1,.,.,.,.
COc1cc2nc(=S)n3[nH]c(CCn4nc(C)cc4C)nc3c2cc1OC,.[10 µM],5.01µM,?,.
O=C(Nc1ccccc1C(=O)N1CCN(c2ccccc2)CC1)c1ccco1,.,.,.,.
CCCOc1ccc(C(=O)NNC(=S)NC(=O)c2cc(-c3ccc(Cl)cc3)nc3ccccc23)cc1,.,.,.,.
O=C(c1oc(=O)c2ccccc2c1-c1ccccc1)N1CCOCC1,.,.,.,.
C[n+]1c2n(c3ccccc31)N=C(c1ccc(-c3ccccc3)cc1)CS2,.[10 µM],.,?,12.6µM
Cc1nn(-c2ccccc2)c2ncc(C(=O)c3cc(Cl)ccc3O)cc12,.[0.074 µM],.,.,28.2µM
O=C1C(=Cc2cccn2-c2ccccc2)C(=O)c2ccccc21,/,11µM,.,?
O=c1cc(-c2ccccc2O)oc2c1ccc1ccccc12,0.45µM!,.,/,/
CCCC[n+]1ccn(-c2nc3ccccc3nc2[N-]S(=O)(=O)c2ccccc2)c1,.[10 µM],.,.,.
CC(C)CN1C(=S)SC(C)(C)C1n1oc(=O)n(-c2ccccc2)c1=O (centres undefined),.[10 µM],.,.,.
CCOC(=O)c1cccc(NC(=O)Cn2c(=O)nc(-c3ccccc3F)c3cc(Cl)ccc32)c1,/,.,/,.
Cc1c(C(=O)NCc2ccc(C(F)(F)F)cc2)sc(=O)n1Cc1cccc(F)c1,/,/,/,.
C[C@@H]1CN([C@@H](C)CO)C(=O)CCCn2nncc2CO[C@H]1CN(C)S(=O)(=O)c1ccc2ccccc2c1,/,/,/,.
CCCCCCn1c(NCC)nc2c1c(=O)n(C)c(=O)n2C,.[0.074 µM],.,4µM,.
CCOC(=O)/C=c1\s/c(=C\c2sccc2C)c(=O)n1CC(=O)NCc1ccc(C)cc1,.,7.94µM,.,/
C[n+]1c2n(c3ccccc31)N=C(c1ccc(Br)cc1)CS2,.[10 µM],.,31.6µM,.
Cc1cc(Cl)ccc1NC(=O)CCC(=O)N/N=C/c1cc([N+](=O)[O-])ccc1O,.[10 µM],.,.,.
CC(=O)N1CCCC(C(=O)c2ccc(Oc3ccccc3)cc2)C1 (centres undefined),.[10 µM],.,.[9.22 µM],.
CC(=O)c1cc(-c2ccccc2)n(CCC(=O)NCc2cccs2)c1C,.[10 µM],.,.,.
SMILES,HTT ATP protect,Epigenetic derep,HTT aggregate,PINK1 expr mod
CCOC(=O)N1CCN(Cc2ccccn2)CC1,.[10 µM],.,.,.
COc1cc([C@@H]2[C@H]3CN(C)CC=C3C(C#N)=C(N)C2(C#N)C#N)cc2c1OCO2,.[10 µM],.,.,18µM
N#CC1(C#N)C(C(N)=O)C1c1ccccc1 (centres undefined),/,.,.,.
Cc1cc(C)c(S(=O)(=O)/N=C2/C=C(Sc3ncn[nH]3)C(=O)c3ccccc32)cc1C,.[10 µM],.,3.5µM,.
C=CCN1C(=O)/C(=C\C=C2\N(C)c3ccccc3C2(C)C)SC1=S,.[10 µM],5.01µM,.,.
CCOC(=O)c1ccc2nc(CCC(=O)N[C@H](C(=O)OC)C(C)C)c(=O)n(CC)c2c1,.,.,.,.
Fc1ccc(/C=N/NC(=S)Nc2ccc(Cl)cc2Cl)cc1,.[10 µM],.,.[9.22 µM],.
O=C(CNc1ccc(C(F)(F)F)cc1)Nc1cccc(S(=O)(=O)N2CCCCC2)c1,/,/,/,44.7µM
O=[N+]([O-])c1ccc(O)c(C=Nc2cccc3ccccc23)c1,/,/,/,.
O=C(O)/C=C/C(=O)NC1CCCCC1,.[10 µM],.,3.55µM,.
O=C(Nc1ccc(SC(F)F)cc1)c1cccc2nc3ccccc3nc12,.,7.08µM,?,.
